Measured values published in PubChem BioAssay AID720633 (The Scripps Research Institute Molecular Screening Center, 2013).
This is one part of the list. Calls of active or inactive are those of the source.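 Rule for the calls: active = inhibition above the cutoff, the mean of compounds lying between the control bounds plus 3 SD of those compounds (cut at about 17% in these data); inactive = the rest.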

molecular target: Fibrinogen beta chain (Homo sapiens) (UniProt P02675); experiment: DD(E) binders in alternate-peptide displacement assay, confirmation, counter-screen for fibrin DD(E)-Tn7 binding project, biochemical, fluorescence polarization, human fibrin (AID 720633); details: TRITC-Tn7 probe displacement, at 8.3 µM, active compounds read high;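 note: 0% = median of compound sample wells and 100% = excess unlabeled Aha-Tn7 peptide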
Sequence (P02675 whole entry, looked up): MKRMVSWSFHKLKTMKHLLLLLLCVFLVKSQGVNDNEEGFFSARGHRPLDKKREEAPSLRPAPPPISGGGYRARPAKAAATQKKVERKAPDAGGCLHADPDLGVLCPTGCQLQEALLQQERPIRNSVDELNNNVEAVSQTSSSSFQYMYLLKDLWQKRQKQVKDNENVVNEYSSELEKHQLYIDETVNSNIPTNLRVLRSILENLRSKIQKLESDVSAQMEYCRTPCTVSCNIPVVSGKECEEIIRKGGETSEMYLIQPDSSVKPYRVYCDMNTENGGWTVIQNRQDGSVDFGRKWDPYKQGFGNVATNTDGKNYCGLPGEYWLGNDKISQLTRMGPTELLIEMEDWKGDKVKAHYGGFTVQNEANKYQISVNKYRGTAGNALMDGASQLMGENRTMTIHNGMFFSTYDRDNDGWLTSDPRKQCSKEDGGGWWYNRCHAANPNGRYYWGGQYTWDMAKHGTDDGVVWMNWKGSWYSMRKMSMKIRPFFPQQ

Structure (SMILES) | inhibition
O=C(/C=C/c1ccccc1[N+](=O)[O-])NCC1CCCO1 (centres undefined) | 6.91% (inactive)
Cc1nn(C)cc1N1C(=O)c2cccc3c(N)ccc(c23)C1=O | 1.67% (inactive)
Oc1ccc2ccc3cccc[n+]3c2c1 | -23.9% (inactive)
Cn1c(CC(=O)NNC(=O)c2ccccc2F)nc2ccccc21 | -5.95% (inactive)
c1cc(-c2nn[nH]n2)ccc1CN1CCCCC1 | -9.04% (inactive)
CCOc1ccc(Nc2oc(Cc3ccccc3)nc2C#N)cc1 | -10.1% (inactive)
O=C(CSc1nnc(-c2ccccn2)n1-c1ccc(Cl)cc1)Nc1ccccc1-c1ccccc1 | -2.23% (inactive)
COc1ccc(-c2nc(CCNC(=O)c3ccc(Br)o3)cs2)cc1 | -3.63% (inactive)
CC(C)(C)c1cc(CN2CCN(CCC#N)CC2)cc(C(C)(C)C)c1O | 0.66% (inactive)
OC(c1ccccc1)c1nc(-c2cnc3ccccc3c2)cs1 (centres undefined) | 3.54% (inactive)
COc1cc(C(=S)N2CCOCC2)ccc1O | 6.48% (inactive)
Cc1cc2nc3c(=O)n(Cc4ccccc4)c(=O)[nH]c3nc2cc1N | -4.98% (inactive)
COc1ccc(N=Nc2c(-c3ccc(OC)cc3)[nH]oc2=O)cc1 | -6.55% (inactive)
Cc1cc2nc3c(=O)[nH]c(=O)nc-3n(C[C@H](O)[C@H](O)[C@H](O)CO)c2cc1C | 12.4% (inactive)
O=C(NCc1ccccc1)c1cccc(NC(=O)C2CCCCC2)c1 | 0.56% (inactive)
C#CCNc1ccc(C(=O)OCC)cc1 | 4.2% (inactive)
COc1ccc(S(=O)(=O)c2c[nH]c(=S)[nH]c2=O)cc1Cl | -4.35% (inactive)
Cc1nnc2n1N=C(c1ccc3c(c1)NC(=O)CO3)CS2 | -7.74% (inactive)
O=C(Nc1ccon1)c1sc2ccccc2c1Cl | -2.1% (inactive)
CN1C(=O)c2cccc3c(N)ccc(c23)C1=O | 8.6% (inactive)
O=C(COC(=O)/C=C/c1ccc(OC(F)F)cc1)NC1CCCCC1 | 6.67% (inactive)
COc1cccc(N2CC(NS(=O)(=O)c3cccs3)CC2=O)c1 (centres undefined) | -2.24% (inactive)
CN1c2ccc(C=O)c3c(C=O)ccc(c23)N(C)C1(C)C | -6.98% (inactive)
O=C(COC(=O)c1ccc([N+](=O)[O-])cc1Cl)NC(=O)c1ccccc1 | 1.45% (inactive)
